# Only a selection was taken, and hits are over-represented in it overall.
# TTR transcr act – TTR transcription activation, primary screen; SH-SY5Y TTR promoter Gaussia luciferase, luminescence; 100% = recombinant luciferase protein wells; activation, % at 16.7 µM; hit rate 1.3% among 92,000;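 active = activation above the mean of all tested compounds plus 3 SD, cut at about 9.5% in these data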;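 note: cells exposed to compounds for one day before reading; 0% = median of all test compound wells on the plate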
# HuH7 TTR inh – decreases TTR transcription in HuH7 cells in activator counter-screen. AID 1117279. HuH7 TTR promoter-Gaussia luciferase reporter, luminescence. inhibition, % at 16.7 µM. hit rate 4% among 1,100. shares compounds with TTR transcr act;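 active = average inhibition above the solvent-only control wells' mean plus 3 SD, cut at about 15% in these data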;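 note: 0% = cells with DMSO only and 100% = cells with inhibitor control FD; inhibitors lower well luminescence so higher value means more inhibition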
# TTR act confirm – confirmation of human transthyretin transcription activators; activation, % at 16.7 µM; shares compounds with TTR transcr act; SHSY5Y TTR promoter Gaussia luciferase, luminescence; 100% = purified Lucia enzyme wells, no cells; AID 1117280; 1,100 tested, under 10 active;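 active = mean activation above a set limit taken from the earlier primary screen, cut at about 11% in these data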;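 note: 0% = DMSO-treated cells and 100% = recombinant Lucia luciferase without cells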
# * hit, by the source's call.
SMILES,TTR transcr act,others
O=C(NCc1ccccc1)c1ccc(CO)cc1,-1,
COc1ccccc1N1C(=O)[C@@H]2C(C(=O)CN3C(=O)c4ccccc4C3=O)=NN[C@@H]2C1=O,-1,
Cc1nc2sc(C(c3cccc(F)c3)N3CCCCC3)c(O)n2n1 (stereo not given),10*,HuH7 TTR inh=-3;TTR act confirm=0
Cc1cc(C)cc([C@H]2C[C@]34CN(Cc5ccccc5)S(=O)(=O)[C@H]3C[C@H]2O4)c1,-1,
CCCNC(=O)c1onc(CS(=O)(=O)c2cc(C)cc(C)c2)c1C(=O)NCCC,4,
O=C(Nc1ccon1)C12CC3CC(C1)CC(n1cnc([N+](=O)[O-])n1)(C3)C2,0,
O=C(NCCCc1ccccc1)OC1CC2CC1[C@H]1CCCCN1[C@H]2Cc1ccccc1 (stereo not given in full),-1,
Cc1nc2ccc(C(=O)N3CCCC(CO)(Cc4ccc(F)cc4F)C3)cc2nc1C (stereo not given),0,
CC(C)Cc1nnc(NC(=O)C2CSC3(C)CCC(=O)N23)s1 (stereo not given),0,
COc1ccc(OCC(=O)Nc2ccccc2OC)cc1,6,
O=C1NC(=O)c2cc(Oc3ccc([N+](=O)[O-])cc3)ccc21,4,
CC(C)CN1C(=O)C[C@@]2(C(=O)N(C)c3ccc(NC(=O)C(F)(F)F)cc32)C1c1ccccc1 (stereo not given in full),5,
COC(=O)[C@]12C[C@H](CC(=O)NCc3cccc(C(F)(F)F)c3)C(=O)N(Cc3ccc(Cl)cc3Cl)C1=C[C@H](COCc1ccccc1)O[C@@H]2C,-1,
C#CCOCCOCCOCCNc1nc(N2CCOCC2)nc(N2CCN(C(=O)[C@H](CCC(=O)O)n3cc(C(N)CO)nn3)CC2)n1 (stereo not given in full),2,
COc1ccc(-c2[nH]c(-c3ccc(SC)cc3)nc2SCC(=O)Nc2nccs2)cc1,-1,
O=C(NCCc1ccccc1)OCc1cn(Cc2ccccc2F)nn1,20*,HuH7 TTR inh=-2;TTR act confirm=0
Cc1ccc(NC(=O)CN(C)C(=O)COc2c(Cl)cc(Cl)c3ccc(C)nc23)cc1,13*,HuH7 TTR inh=-42;TTR act confirm=0
COc1cccc(NC(=O)N(C)C[C@H]2Oc3ncc(Br)cc3C(=O)N([C@H](C)CO)C[C@H]2C)c1,1,
O=C(NC1CCCCC1)C(c1ccco1)N(Cc1cccs1)C(=O)Cn1nnc2ccccc21 (stereo not given),-3,
O=C(NCCc1c[nH]c2ccccc12)OCc1cn(Cc2ccccc2Cl)nn1,0,
CCCN=C1N(CC)C[C@@H]2[C@@H]3C(=O)N(Cc4ccccc4)C(=O)[C@@H]3[C@](C)(C(=O)OC)N12,0,
C=CCSC1=Nc2cc(OC)c(OC)cc2C2=NC(=O)CN12,31*,HuH7 TTR inh=14;TTR act confirm=-1
Cc1cc2nc(-c3ccccc3)c(Cc3ccsc3)n2c(C)c1Br,-1,
Cc1cccc2cc(C(c3nnnn3Cc3ccc4c(c3)OCO4)N3CCCC3)c(=O)[nH]c12 (stereo not given),11*,HuH7 TTR inh=-13;TTR act confirm=1
CCCC(CCC)C(=O)Oc1cc(C)[nH]c(=O)c1[N+](=O)[O-],2,
SMILES,TTR transcr act,others
CCC(C)(C)NC(=O)C(c1ccccc1F)N(Cc1ccco1)C(=O)Cn1nnc2ccccc21 (stereo not given),6,
COc1ccc(Cn2ccc3ccc(-c4ccc5ccn(Cc6ccccc6F)c5c4)cc32)cc1,3,
COc1ccc(/C=C(\C#N)C(=O)Nc2cc(C)c(Cl)cc2OC)cc1O,12*,HuH7 TTR inh=-4;TTR act confirm=0
CC(C)(C)OC(=O)N1C(=O)[C@](OC(=O)c2ccccc2)(c2ccc(F)cc2)c2ccccc21,21*,HuH7 TTR inh=4;TTR act confirm=-1
Nc1nnnn1CC(=O)N/N=C/c1cccs1,36*,HuH7 TTR inh=-8;TTR act confirm=1
Cc1cc(NC(=O)CCCn2nc([N+](=O)[O-])cc2C)no1,2,
Cc1ccc(N=C(N)N=C(N)N)cc1,1,
O=C(COc1ccc(F)c(Cl)c1)N[C@H]1CCCN(CC2CC2)C1,0,
CC(C)c1ccc([C@@H]2O[C@H](C)CC3=C2C(=O)OC(C)(C)O3)cc1,0,
COc1cc2ncnc(NCc3ccccc3)c2cc1OC,-3,
COc1cc(/C=C(/C#N)C(=O)NC(C)c2ccccc2)cc(OC)c1O (stereo not given),0,
CCCCNCc1cc(OCC)c(OCC(N)=O)cc1Br,18*,HuH7 TTR inh=-5;TTR act confirm=2
CN(Cc1ccccc1)C(=O)OCc1cn(Cc2ccccc2Cl)nn1,-2,
CC(=O)Nc1ccc(C=CC=Cc2cccc([N+](=O)[O-])c2)cc1,0,
O=C(O)CSCC(=O)NCc1ccc(Cl)cc1,0,
CCCCN(C(C)=O)c1c(CC)nc2ccc(C(=O)NCCc3ccccn3)cn12,-2,
COc1cc(-c2csc(N3CCC(C(N)=O)CC3)n2)cc(OC)c1OC,2,
COc1ccccc1OCCN1C(=O)S/C(=C\c2ccco2)C1=O,10*,HuH7 TTR inh=-13;TTR act confirm=0
COc1ccc(C(=O)NNC(=O)C(=O)Nc2ccc(C)c(Cl)c2)cc1,1,
Nc1[nH]c(C(=O)c2ccccc2)c(-c2ccc(Br)cc2)c1C(=O)N1CCN(CCO)CC1,-2,
CCc1ccn2cc(-c3cc(-c4ccccc4)no3)nc2c1,-5,
O=C(OCc1cn(Cc2ccccc2F)nn1)N1CCOCC1,5,
COc1ccc(NC(=O)CCCCCN2C(=O)[C@@H]3Cc4ccccc4CN3C2=O)cc1Cl,-2,
O=C(NC1CC(=O)N(c2ccccc2)C1)N1CCN(C(=O)c2ccco2)CC1 (stereo not given),1,
CO[C@H]1CN(C)C(=O)c2cc(NC(=O)c3cc(C)on3)ccc2OC[C@@H](C)N(C(=O)C2CC2)C[C@H]1C,2,
SMILES,TTR transcr act,others
CN1CCC(N2CCN(C3CN(Cc4ccc(F)cc4)S(=O)(=O)C3)CC2)CC1 (stereo not given),12*,HuH7 TTR inh=-7;TTR act confirm=0
C[C@@H]1CN([C@H](C)CO)C(=O)CCCn2nncc2CO[C@H]1CN(C)Cc1ccc(Oc2ccccc2)cc1,0,
CCC(=N\NC(=O)COc1ccccc1OC)/C(CC)=N/NC(=O)COc1ccccc1OC,0,
Cc1ccc(SCC(=O)NCCSCc2ccccc2)cc1,1,
COc1ccc(C(CNS(=O)(=O)c2ccc(C)cc2)N2CCN(C)CC2)cc1 (stereo not given),-1,
CCN1C(=O)[C@@H]2[C@H](C1=O)[C@@H]1C(=O)Nc3ccccc3C(=O)N1[C@@H]2c1ccc(Br)cc1,0,
O=C1CC(c2ccc3ccccc3c2)N=C2N(Cc3ccc4c(c3)OCO4)C/C(=C/c3ccccc3)N12 (stereo not given),-1,
CNS(=O)(=O)/C=C/c1ccccc1CCNC(=O)OC(C)(C)C,2,
CC(C)CCN1NC2(CCCC(C)C2)NC1=S (stereo not given),13*,HuH7 TTR inh=-1;TTR act confirm=-1
Cc1cccc(NC(=O)CCCCCN2C(=O)[C@@H]3Cc4ccccc4CN3C2=O)c1,14*,HuH7 TTR inh=-14;TTR act confirm=0
Fc1cc(F)cc(NC(=S)Nc2ccccc2N2CCOCC2)c1,12*,HuH7 TTR inh=-3;TTR act confirm=-1
COc1ccc(C(=O)Nc2ccc(C)cn2)c(OC)c1,-3,
COc1cc(/C=C(\C#N)C(=O)NC(C)C)cc(Cl)c1O,0,
O=C(c1cccs1)n1ccc2ccc(-c3ccc4ccn(C(=O)c5cccs5)c4c3)cc21,-1,
Cc1ccc(CCNC(=O)c2cc(S(=O)(=O)N3CCCCC3)c[nH]2)cc1,-2,
O=C(CCN1C(=O)NC2(CCCC2)C1=O)Nc1ccc(-c2nc3ccccc3s2)cc1,1,
Cc1cc(C)cc([C@H]2C[C@]34CN(C(=O)OC(C)(C)C)S(=O)(=O)[C@H]3C[C@H]2O4)c1,4,
Cc1cccc(NC(=O)CSc2c3c(nc4ccccc24)CCC3)n1,1,
CC1(C)CC(=O)C=C(c2ccc(COC(=O)c3cccc(C(F)(F)F)c3)cc2)C1=O,-1,
CC(C)CNC(=O)OCc1cn(Cc2c(F)cccc2F)nn1,1,
CSCCC(NC(=O)c1ccccc1Cl)C(=O)N(C)Cc1cccs1 (stereo not given),1,
O=C(c1ccc(COCC(F)(F)F)o1)N1CCCCCC1,-1,
CC(=O)OCC(=O)Nc1c(C)cc(C)cc1C,9.9*,HuH7 TTR inh=-11;TTR act confirm=1
